Over roughly 39,000 sequences, “fluorescence intensity (a.u.)” has its median near 4,300; the highest 2% begin near 39,000. The list comes from a sample in which the highest values are over-represented; it also holds similar and randomly drawn sequences.

This assay deals with T1, OsSMF1 (Oryza sativa, UniProt Q6ZLB0 1-436).
T1 sequence: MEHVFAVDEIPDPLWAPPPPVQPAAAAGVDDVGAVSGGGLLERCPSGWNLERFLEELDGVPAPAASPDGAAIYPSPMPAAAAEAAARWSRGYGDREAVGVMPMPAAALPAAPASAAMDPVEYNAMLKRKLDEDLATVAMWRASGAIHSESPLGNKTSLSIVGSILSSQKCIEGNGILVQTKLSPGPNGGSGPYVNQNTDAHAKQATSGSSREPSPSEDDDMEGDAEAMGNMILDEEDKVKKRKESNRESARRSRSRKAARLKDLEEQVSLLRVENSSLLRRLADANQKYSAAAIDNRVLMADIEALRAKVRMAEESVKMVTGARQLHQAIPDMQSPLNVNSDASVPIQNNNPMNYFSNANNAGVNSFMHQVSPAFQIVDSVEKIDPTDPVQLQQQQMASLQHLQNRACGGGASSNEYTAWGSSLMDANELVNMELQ
Kind of assay: protein-binding microarray (RPBM); PBS, 2% BSA, 51.3 ng/ul salmon testes DNA, 50 uM zinc acetate, 200 nM TF, 25 C, 1 h; high values mean tight binding. To be noted: protein: recombinant; tags: N-terminal polyhistidine and DsRed monomer fusion (pET32a); chain copies: 2; label: CyDye5-dUTP incorporated in the synthesized complementary strand; 3' TTTTT single-stranded linker to array surface; dsDNA, one strand shown. A digest of the protocol:
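Binding signal is defined as the fluorescence intensity of each feature in arbitrary units, read on an Axon 4000B scanner. Transcription factors with N-terminal polyhistidine and DsRed fusions came from E. coli BL21-CodonPlus and were purified on Ni–NTA. They were incubated at 200 nM for 1 h at 25 °C on a custom Agilent array that had been made double-stranded with Cy5-dUTP, with 50 µM zinc acetate present, and the array was washed.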
With “TTCTTCGAGGACCACATGCGTGAGTGGATGACGGAGTTCCCGGAGTCACCTAGTGCAG”, the binding signal was 3950 fluorescence intensity (a.u.).
The value for “TTAATTATTAAATTCTTTTCACTGTCTACTACTTGTTCCGCGGAGTCACCTAGTGCAG” was 22300 fluorescence intensity (a.u.); that for “GCGGAAAGGGAAAGGCCCGACGAATGGGAGGAATCATATACGGAGTCACCTAGTGCAG” was 40300 fluorescence intensity (a.u.); that for “TTTGTGGTTGGAGGTTATGAATCATACTCGAGGCATAGTTCGGAGTCACCTAGTGCAG” was 22000 fluorescence intensity (a.u.).
The value for “CTGACGAATATACAGGAGGGAACCGAATGGCGCGCAATTGCGGAGTCACCTAGTGCAG” was 21700 fluorescence intensity (a.u.); that for “GTTTTATGGTTGGAGGTCATGAATCATACTCGTGTCATAGCGGAGTCACCTAGTGCAG” was 7410 fluorescence intensity (a.u.).
With “TGGAGGTTATGAATCATACTCGGACGATAGTTAAGGGAGTCGGAGTCACCTAGTGCAG”, the binding signal was 49700 fluorescence intensity (a.u.).
The value for “CGGCATTATATACTAAAGAAAATGGAGGGAGTAGGAATCACGGAGTCACCTAGTGCAG” was 28700 fluorescence intensity (a.u.); that for “AGATTAGGTTGCTGTAGCCATGACTGTGAGTTGTGACTAGCGGAGTCACCTAGTGCAG” was 4030 fluorescence intensity (a.u.); that for “TGTATGGGCCTTACGTCAGCACGGCCCAGTTGCTGGTTTTCGGAGTCACCTAGTGCAG” was 17700 fluorescence intensity (a.u.).
The value for “TCACCTCCACCACCGTTGACGATGACACGCGGTGCGTCGCCGGAGTCACCTAGTGCAG” was 4250 fluorescence intensity (a.u.).
The value for “AACTAATGAATAGTGTGACGTATTGCCGAAATTTCTCAACCGGAGTCACCTAGTGCAG” was 7380 fluorescence intensity (a.u.).
“TGTGAATTGCATCAACCGAAAAGTAGATATTGGAGTATTTCGGAGTCACCTAGTGCAG”: the binding signal is 65500 fluorescence intensity (a.u.).
On to “ACATTTATTGCATCATTACATTCTGAAGTAATTTCAACATCGGAGTCACCTAGTGCAG”, for which the binding signal is 3470 fluorescence intensity (a.u.).
The same measure for “ACCTACATGTGCGTAATATTCGTGGACACCAGGATTTAAACGGAGTCACCTAGTGCAG”: 3510 fluorescence intensity (a.u.); for “TTGTATTTTGGAAATATGACGCATTAGATGTTTTATATATCGGAGTCACCTAGTGCAG”: 3570 fluorescence intensity (a.u.).
For the sequence “GTTGAGGTCTCGCGCTCCCGTCCTCGTCTCGTCCTCTCCCCGGAGTCACCTAGTGCAG”, the binding signal was 21500 fluorescence intensity (a.u.).
The same measure for “TATGAGTATCCTATATACATATATATACATATATATATACCGGAGTCACCTAGTGCAG”: 27300 fluorescence intensity (a.u.); for “TATGAGGGTATCAGGGTCGTTGAGGTCTCTCCTCCTACACCGGAGTCACCTAGTGCAG”: 41000 fluorescence intensity (a.u.).
In the case of “TCACGCTCTCAACGCTGCTGTGTCACGTCACGTCACGCGCCGGAGTCACCTAGTGCAG”, the binding signal was 16400 fluorescence intensity (a.u.).
Take “TGAAAATATATTCAATTATTGATTCGATAAAACTAATTTACGGAGTCACCTAGTGCAG”: the binding signal was 3460 fluorescence intensity (a.u.).
The same measure for “CTAAAACAGGCGAGTAGGATATACTACCTTCAATTATATTCGGAGTCACCTAGTGCAG”: 40600 fluorescence intensity (a.u.); for “TTTCAACAGATATTTTATTGTGACGTTGCAATTACTAAAACGGAGTCACCTAGTGCAG”: 4950 fluorescence intensity (a.u.).
On to “TCAACCGTATCTGACGCCTGCATTTCCTCTACCAGCCAAGCGGAGTCACCTAGTGCAG”, for which the binding signal is 4010 fluorescence intensity (a.u.).
Take “CTAAAACTCAACATATAAACATGCCACCTCATCATCTATACGGAGTCACCTAGTGCAG”: the binding signal is 7400 fluorescence intensity (a.u.).
Regarding “AAATAGCCAAGCCATATCATCTCATCCATATCATAATCGGCGGAGTCACCTAGTGCAG”, the binding signal is 3200 fluorescence intensity (a.u.).
The value for “TATGAAATATCCCATCCTATCATAGATTATTATATTACGACGGAGTCACCTAGTGCAG” was 26400 fluorescence intensity (a.u.); that for “CATCCTAACGGATTATTCTCTCAACCCCACGAACCATTCACGGAGTCACCTAGTGCAG” was 19200 fluorescence intensity (a.u.); that for “GCAACATAACCCATCCTAGATTGCTATATATTGGGACGAACGGAGTCACCTAGTGCAG” was 65500 fluorescence intensity (a.u.).
For “CAGGCCGGAAACCGGCCGAGCCCACCCATTAGAAAGGACGCGGAGTCACCTAGTGCAG”, the binding signal was 22900 fluorescence intensity (a.u.).
The value for “CACTCAAAATCTCTTTCGTGTCCACCTCACCTTGCACCACCGGAGTCACCTAGTGCAG” was 4870 fluorescence intensity (a.u.); that for “TCCCGTCTCGGCTCCTTGCGCCATCGTCGACAGGGGAGGGCGGAGTCACCTAGTGCAG” was 3540 fluorescence intensity (a.u.).
As for “ACGAGCCCACGAGGTTGATGACGACGAAGCCGAAGAGTTGCGGAGTCACCTAGTGCAG”, the binding signal was 4660 fluorescence intensity (a.u.).
In the case of “GATGGGCCCACCCGTCATCCACACGAGGGCCACGCCTTGCCGGAGTCACCTAGTGCAG”, the binding signal is 3380 fluorescence intensity (a.u.).
The same measure for “GGCCTTGCCACGAGCCCACGAGAGGTTTGGTTGATGGGCCCGGAGTCACCTAGTGCAG”: 46500 fluorescence intensity (a.u.); for “CCACCATGGCATGCCACGTCAACACACAGAGTGGGTTGGACGGAGTCACCTAGTGCAG”: 17900 fluorescence intensity (a.u.); for “CAAATGCAGAAAAGATAATCTCCTTTCTCTCTCTATTAAACGGAGTCACCTAGTGCAG”: 31100 fluorescence intensity (a.u.).
Take “TCACACCCCATCTATGTTGTCGCTCCACATAGGCTAGGCCCGGAGTCACCTAGTGCAG”: the binding signal was 3260 fluorescence intensity (a.u.).
Consider “TTGTTCCTTGCTAATATATTGACGTGTAATTCTTTTATGCCGGAGTCACCTAGTGCAG”, for which the binding signal is 9690 fluorescence intensity (a.u.).
The same measure for “TGGTACAAGGATTTGTCCTGTCAACATGGCAATCCTCTGCCGGAGTCACCTAGTGCAG”: 3360 fluorescence intensity (a.u.); for “GCGCTGACGTGTCGCTATCCTACTGGAACACACCACGTCACGGAGTCACCTAGTGCAG”: 46500 fluorescence intensity (a.u.).
Turning to “GCAACCACCGTGACGCCGCCGCGCGCCCACTGGAACACGTCGGAGTCACCTAGTGCAG”, the binding signal is 5010 fluorescence intensity (a.u.).
As to “TCCACCGTCTGCTACTGCTAGCGTGCTACTGTCTCGCTGACGGAGTCACCTAGTGCAG”, the binding signal was 3350 fluorescence intensity (a.u.).

Values taken from article PMC7819943, “Rice protein-binding microarrays: a tool to detect cis-acting elements near promoter regions in rice”.
